Assay results from the supplement of paper PMC10646978.
± gives the standard deviation.

Legend:
Conditions in all cases: modulator concentration 10 µM
[1] = system: RAW-Dual (murine macrophage reporter line); assay: NF-kB reporter (SEAP) activity fold change vs agonist alone; higher = enhanced NF-kB activity
Summary of the method: (§1)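 RAW-Dual murine macrophage reporter cells were plated at 50 000 per well in 384-well plates, pin-transferred compound to 10 μM final, and pre-incubated for 1 hour at 37 °C before a PRR agonist was added and the cells incubated overnight. NF-κB activity was read from supernatant SEAP with QUANTI-Blue at 620 nm absorbance, and IRF activity from Lucia luciferase with QUANTI-Luc by luminescence. Each signal was expressed as fold change by dividing by the mean agonist-only control on the same plate. Two replicate plates were averaged, with errors obtained by propagation.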

[2] = system: RAW-Dual (murine macrophage reporter line); assay: IRF reporter (Lucia luciferase) activity fold change vs agonist alone; higher = enhanced IRF activity
Summary of the method: as §1

[3] = system: RAW-Dual (murine macrophage reporter line); assay: viability score (confluency relative to resting cells, overnight) (fraction); higher = more viable, active = viable (0.7 or more)
Summary of the method: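 Two confluency masks, generated with IncuCyte software over all imaged wells, were applied to IncuCyte images of RAW-Dual macrophages. The cells, in 384-well plates, had been exposed overnight to 10 μM final compound. The viability score is confluency as a fraction of resting cells, and a compound met the cutoff only with both masks above 70% of resting cells.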

[4] = agonist: CpG ODN 1826 0.5 ug/mL

Row | Structure (SMILES) | NF-kB reporter [1, 4] | NF-kB reporter ([1]; agonist: LPS 0.1 ug/mL) | NF-kB reporter ([1]; agonist: MPLA […]) | IRF reporter ([2]; agonist: 3'3'-cGAMP 10 ug/mL) | IRF reporter ([2]; agonist: LPS 0.1 ug/mL) | IRF reporter ([2]; agonist: MPLA […]) | viability score [3]
1 | COc1ccccc1CC(=O)N1CCN(Cc2cnnn2-c2ccccc2F)CC1 | 0.894 ± 0.048 | 0.985 ± 0.084 | 1.15 ± 0.065 | 1.16 ± 0.093 | 1.14 ± 0.19 | 1.11 ± 0.46 | 1.01 (active)
2 | O=[N+]([O-])c1ccc(NCCc2ccccc2)c2ncccc12 | 0.971 ± 0.17 | 1.04 ± 0.086 | 1.6 ± 0.64 | 0.926 ± 0.032 | 1.25 ± 0.21 | 1.31 ± 0.2 | 0.997 (active)
3 | CC(C)N(CCC(C(N)=O)(c1ccccc1)c1ccccn1)C(C)C (stereo not drawn) | 0.86 ± 0.23 | 0.945 ± 0.09 | 0.99 ± 0.067 | 0.849 ± 0.064 | 0.94 ± 0.2 | 1.12 ± 0.13 | 0.998 (active)
4 | CC[C@@]1(O)C(=O)OCc2c1cc1n(c2=O)Cc2cc3ccccc3nc2-1 [Prestw-200] | 1.33 ± 0.23 | 1.75 ± 0.17 | 2.95 ± 0.72 | 3.06 ± 0.081 | 2.05 ± 0.42 | 2.66 ± 0.37 | 0.768 (active)
5 | O=C(NCCN1CCOCC1)c1ccc(Cl)nc1 | 0.917 ± 0.17 | 1.15 ± 0.13 | 0.995 ± 0.1 | 0.987 ± 0.026 | 1.12 ± 0.21 | 1.09 ± 0.13 | 0.972 (active)
6 | CC1=C(O)C(=O)C=C2C1=CC=C1C2(C)CCC2(C)C3CC(C)(C(=O)O)CCC3(C)CCC12C (stereo not drawn) | 0.062 ± 0.0049 | 0.048 ± 0.0035 | 0.0885 ± 0.0089 | 0.0157 ± 0.0014 | 0.116 ± 0.081 | 0.071 ± 0.039 | 0.381 (inactive)
7 | CCC1(c2cccc(O)c2)CCCCN(C)C1.Cl (stereo not drawn) | 0.894 ± 0.13 | 0.99 ± 0.054 | 1 ± 0.047 | 1.08 ± 0.088 | 0.963 ± 0.043 | 0.948 ± 0.21 | 1.01 (active)
8 | O=C1NC(=O)C(=Cc2cc(Br)ccc2OCc2ccc(Cl)cc2Cl)C(=O)N1 | 0.887 ± 0.05 | 0.945 ± 0.071 | 0.794 ± 0.058 | 0.949 ± 0.033 | 0.751 ± 0.11 | 0.822 ± 0.16 | 0.991 (active)
9 | Cc1cc(C(C#N)c2ccc(Cl)cc2)c(Cl)cc1NC(=O)c1cc(I)cc(I)c1O (stereo not drawn) | 0.812 ± 0.14 | 0.999 ± 0.15 | 0.834 ± 0.055 | 0.731 ± 0.058 | 1.3 ± 0.11 | 1.02 ± 0.085 | 0.389 (inactive)
10 | Cc1ccccc1C(=O)Nc1cc(Cl)c([N+](=O)[O-])cc1Cl | 1.05 ± 0.061 | 0.897 ± 0.078 | 0.973 ± 0.029 | 0.997 ± 0.037 | 0.996 ± 0.11 | 0.988 ± 0.21 | 0.998 (active)
11 | C#CCOc1ccc(C=C2C(=O)NC(=O)N(c3cc(OC)c(Cl)cc3OC)C2=O)cc1Cl | 1.1 ± 0.1 | 1 ± 0.059 | 0.899 ± 0.056 | 0.952 ± 0.051 | 1.15 ± 0.12 | 0.887 ± 0.055 | 1.01 (active)
12 | COc1ccc(N2C(=O)C(=Cc3ccc(OCc4ccc(F)cc4)c(OC)c3)C(=O)NC2=S)cc1 | 1.08 ± 0.11 | 1.04 ± 0.085 | 0.932 ± 0.057 | 0.919 ± 0.042 | 1.02 ± 0.062 | 1.05 ± 0.13 | 1.01 (active)
13 | CC12CCC3C(CCC4CC(=O)CCC43C)C1CCC2=O (stereo not drawn) | 1.29 ± 0.32 | 1.03 ± 0.058 | 0.933 ± 0.075 | 1.04 ± 0.044 | 1.23 ± 0.18 | 1.23 ± 0.17 | 0.997 (active)
14 | O=C(NCCN1CCN(c2ccccc2)CC1)c1ccc(F)cc1 | 1 ± 0.081 | 1.04 ± 0.051 | 1.03 ± 0.026 | 1.1 ± 0.18 | 0.94 ± 0.045 | 0.83 ± 0.084 | 1 (active)
